Values joined by “and” are separate entries in the source; they are usually repeats but may differ in a detail not shown here. Equal values may be shown once. Compounds without any hit were thinned out: in the full panel of roughly 83,000, 20% have a hit.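 Testing used 96-well plates and a 48-hour single-concentration exposure. Example: -40 means 40% of the starting cells died.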 A number with no mark means an inactive call. Active and inactive are the calls of the source. How the source made its calls: active means growth percent below 10; inactive means the rest.
Legend:
Assay in all cases: NCI-60 one-dose screen, 48 h (100 = growth as untreated, 0 = no growth, -100 = all killed)
Details in all cases: 10 µM unless noted
[1] = system: SR leukemia
[2] = system: RPMI-8226 leukemia
[3] = system: OVCAR-8 ovarian
[4] = system: OVCAR-5 ovarian
[5] = system: OVCAR-4 ovarian
[6] = system: SK-OV-3 ovarian
[7] = system: IGROV1 ovarian
[8] = system: OVCAR-3 ovarian
[9] = system: HS 578T breast
[10] = system: NCI/ADR-RES ovarian
[11] = system: T-47D breast
[12] = system: BT-549 breast
[13] = system: MDA-MB-435 melanoma
[14] = system: HCT-116 colon
[15] = system: HCC-2998 colon
[16] = system: KM12 colon
[17] = system: MDA-MB-468 breast
[18] = system: SW-620 colon
[19] = system: MCF7 breast

Compound | growth [1] | growth [2] | growth [3] | growth [4] | growth [5] | growth [6] | growth [7] | growth [8] | growth [9] | growth [10] | growth [11] | growth [12] | growth [13] | growth [14] | growth [15] | growth [16] | growth [17] | growth [18] | growth [19]
CC12CC[C@@H]3[C@]4(C)COC(c5cn[nH]c5-c5cccc(Cl)c5)O[C@@H]4CC[C@@]3(C)[C@@H]1CC(C1=CCOC1=O)O2 (stereo not given in full) | 29.7% | 13.8% | 38.7% | 61.7% | 29.1% | 62.4% | 49.8% | 44.5% | 46.8% | 31.1% | 17.7% | 0.371% (active) | 44.1% | 19.1% | 40.7% | 17.9% | 7.22% (active) |  | 
COc1ccc2[nH]cc(-c3cc(N)n4nc(-c5cn(C)c6ccccc56)cc4n3)c2c1 | 9.5% (active) | -18% (active) | -95.6% (active) | -85.9% (active) | -58.3% (active) | -84% (active) | -64.2% (active) | -43% (active) | -7.76% (active) | -45.3% (active) | -73.3% (active) | -75.2% (active) |  | -85.9% (active) | -81.3% (active) | -69.9% (active) |  | -46.1% (active) | -82.2% (active)
O=C(CN1C(=O)/C(=C/c2ccccc2Cl)SC1=S)N1CCOCC1 | 34.3% | 58.8% | 97.1% | 98.3% | 78.2% | 124% | 107% | 77.1% | 106% | 95.5% | 70.9% | 119% | 91.3% | 61.1% | 124% | 101% | -2.81% (active) |  | 49.6%
COc1cc(C2CC(c3cc(OC)c(OC)c(OC)c3)=NN2c2ccccc2)ccc1OCc1ccc(C)cc1 (stereo not given) | 105% | 102% | 98% | 105% | 89.2% | 101% | 94.2% | 101% | 94.5% | 101% | 79.9% | 103% | 97% | 80.6% | 110% | 96.9% | 92.2% |  | 81.3%
Cc1ccc(C(SCCNCc2cc(N(C)C)ccn2)(c2ccccc2)c2ccccc2)cc1 | -45.1% (active) | -54.6% (active) | -52.5% (active) | -19.9% (active) | 11.4% | -10.5% (active) | 6.28% (active) | -46.7% (active) | -45.7% (active) | -56.8% (active) | -39% (active) | -51.8% (active) | -75.4% (active) | -80.5% (active) | -93.8% (active) | -40.1% (active) | -69.5% (active) |  | -80.5% (active)
NS(=O)(=O)c1ccc(CCNC(=O)CSc2ccc(-c3ccc(Br)cc3)nn2)cc1 | 55.9% | 40.1% | 64.6% | 94.9% | 49.3% | 73% | 72.1% | 91% | 73.1% | 102% | 41.2% | 39.5% | 59.1% | 21.3% | 92.5% | 66.4% | 20.8% | 72.2% | 
CC1(c2cc3cc(Cl)ccc3oc2=O)NC(=O)c2c(/C=C/C(=O)OC3CC4CCC3(C)C4(C)C)cccc2N1 (stereo not given) | 42.2% | 22% | 70.4% | 80.6% | 54.4% | 66.1% | 76.1% | 69% | 72.8% | 64% | 24.4% | 59.3% | 81% | 40.4% | 82.6% | 64.8% | -6.79% (active) |  | 37.4%
CCCCSc1nc(NCCc2c[nH]c3ccccc23)c(C#N)c(-c2ccc(OC)cc2)n1 | 5.98% (active) | 30.7% | 79.2% | 87% | 67.2% | 83.7% | 102% | 83.6% | 47% | 51.7% | 30.7% | 99.4% |  | 21.4% | 49.2% | 36.2% | 51.1% | 52.8% | 17.7%
CCCSc1nc(NCCc2c[nH]c3ccccc23)c(C#N)c(-c2ccc(F)cc2)n1 | 6.1% (active) | 38.4% | 65.2% | 82.6% | 70.7% | 72.3% | 85.8% | 84.9% | 34.9% | 49.5% | 26.4% | 64.5% | 72.9% | 22.6% | 44.4% | 31.3% | 44.4% |  | 35.3%
COc1cccc(-c2nc(Nc3ccc(S(N)(=O)=O)cc3)c3ccccc3n2)c1 | 23.6% | 6.94% (active) | 35.5% | 72.5% | 35.1% | 73.5% | 42.4% | 22.9% | 44% | 26.4% | 20.9% | 54.5% | 38.8% | 32.2% | 6.44% (active) | 6.75% (active) |  |  | 19.8%
COc1c(F)ccc(C(=O)Nc2ccc3nc(NC(=O)C4CCCN(S(=O)(=O)c5ccc(C(F)(F)F)cc5)C4)sc3c2)c1F (stereo not given) | 43.4% | 54.3% | 95.8% | 100% | 69.1% | 103% | 70.5% | 78.2% | 51.4% | 80% | 59.7% | 68.7% | 94.2% | 63.4% | 99.2% | 75.2% | 104% | 95.1% | 
CCOc1ccc(C(=O)NC(=S)Nc2ccc(S(N)(=O)=O)cc2)cc1 | 97.7% [100 µM] | 102% [100 µM] | 89% [100 µM] | 103% [100 µM] | 84.7% [100 µM] | 102% [100 µM] | 96.4% [100 µM] | 97.9% [100 µM] | 89.2% [100 µM] | 102% [100 µM] | 74.3% [100 µM] | 99.1% [100 µM] | 99.1% [100 µM] | 97.9% [100 µM] | 99.5% [100 µM] | 97.8% [100 µM] | 83.9% [100 µM] |  | 97.6% [100 µM]
CC(=O)Nc1ccc(-n2cnc3cc(-c4ccc(O)cc4)ccc32)cc1C(F)(F)F | 16.3% | 16.6% | 16.1% | 37.9% | 40.8% | 56.3% | 35.1% | 24.7% | 0.862% (active) | 16.3% | 20.5% | 32.5% | 3.5% (active) | 31% | 33.9% | 3.46% (active) | 8.18% (active) |  | 18.4%
O=c1oc2ccccc2cc1-c1csc(N=Nc2c(O)[nH]c3ccc(Cl)cc23)n1 | 96.3% | 117% | 110% | 116% | 99.5% | 94.1% | 120% | 102% | 99.2% | 103% | 93.6% | 104% | 106% | 106% | 103% | 103% | 106% and 94.5% |  | 81.4%
O=c1[nH]c2ccc(Cl)cc2cc1CSc1nccc(-c2ccc(Cl)cc2)n1 | 88.6% | 71.3% | 42.9% | 66.4% | 38.9% | 69.2% | 59.3% | 86.6% | 33.8% | 56.7% | 41.6% | 23.9% | 76.5% | 30.3% | 61.7% | 69.7% | 29.7% | 73.4% | 
CC(C)CSc1nc(NCCc2c[nH]c3ccccc23)c(C#N)c(-c2ccccc2)n1 | -10.2% (active) | 35.8% | 76.9% | 85.6% | 77.2% | 86.7% | 104% | 93.5% | 48.2% | 53.5% | 30.9% | 92.6% | 71.7% | 11.6% | 43.5% | 35.3% | 20.8% |  | 20.1%

Reference: PubChem BioAssay (NCI)
